# From ChEMBL document CHEMBL1961873, “Compounds: GSK PKIS; Assays: Nanosyn kinase panel” (2012)
# Key:
# [1] = biological target: Calcium/calmodulin-dependent protein kinase type II subunit alpha (Homo sapiens) (UniProt Q9UQM7); conditions: at 1 µM;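 further: reported value is a mean percent inhibition of CAMK2A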
# [2] = biological target: Calcium/calmodulin-dependent protein kinase type II subunit delta (Homo sapiens) (UniProt Q13557); conditions: at 0.1 µM
# [3] = biological target: Calcium/calmodulin-dependent protein kinase type II subunit delta (Homo sapiens) (UniProt Q13557); conditions: at 1 µM
# [4] = biological target: T1, Calcium/calmodulin-dependent protein kinase type IV (Homo sapiens) (UniProt Q16566); conditions: at 0.1 µM
# T1 sequence (whole entry): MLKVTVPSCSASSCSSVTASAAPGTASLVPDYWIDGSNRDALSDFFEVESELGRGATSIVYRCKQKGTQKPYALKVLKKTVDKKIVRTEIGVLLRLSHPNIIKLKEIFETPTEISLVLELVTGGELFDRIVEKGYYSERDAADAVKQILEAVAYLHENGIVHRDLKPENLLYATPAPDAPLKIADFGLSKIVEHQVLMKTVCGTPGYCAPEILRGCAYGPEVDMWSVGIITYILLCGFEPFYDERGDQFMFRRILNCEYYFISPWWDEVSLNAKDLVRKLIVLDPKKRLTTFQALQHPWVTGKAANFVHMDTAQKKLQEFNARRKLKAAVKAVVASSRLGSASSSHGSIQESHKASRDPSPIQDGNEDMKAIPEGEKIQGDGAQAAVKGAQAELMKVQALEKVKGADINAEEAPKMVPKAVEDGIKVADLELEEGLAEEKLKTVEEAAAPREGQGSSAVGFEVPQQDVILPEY
# [5] = biological target: T1, Calcium/calmodulin-dependent protein kinase type IV (Homo sapiens); conditions: at 1 µM
# [6] = biological target: T2, Serine/threonine-protein kinase Chk1 (Homo sapiens) (UniProt O14757); conditions: at 0.1 µM
# T2 sequence (whole entry): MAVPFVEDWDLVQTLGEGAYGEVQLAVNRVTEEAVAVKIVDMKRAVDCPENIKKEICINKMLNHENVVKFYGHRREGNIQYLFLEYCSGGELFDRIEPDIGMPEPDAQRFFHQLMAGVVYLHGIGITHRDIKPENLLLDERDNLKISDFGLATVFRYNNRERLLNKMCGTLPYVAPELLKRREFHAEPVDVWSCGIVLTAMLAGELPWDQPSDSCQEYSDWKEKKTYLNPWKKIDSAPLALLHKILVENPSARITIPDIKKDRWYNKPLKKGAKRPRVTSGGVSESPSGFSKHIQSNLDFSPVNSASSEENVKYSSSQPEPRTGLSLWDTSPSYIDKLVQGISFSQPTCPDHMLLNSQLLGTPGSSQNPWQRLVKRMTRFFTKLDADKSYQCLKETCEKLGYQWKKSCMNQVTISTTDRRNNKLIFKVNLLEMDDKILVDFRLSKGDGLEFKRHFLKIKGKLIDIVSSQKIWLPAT
# [7] = biological target: T2, Serine/threonine-protein kinase Chk1 (Homo sapiens); conditions: at 1 µM
# [8] = biological target: Serine/threonine-protein kinase Chk2 (Homo sapiens) (UniProt O96017); conditions: at 0.1 µM
# [9] = biological target: Serine/threonine-protein kinase Chk2 (Homo sapiens) (UniProt O96017); conditions: at 1 µM
# [10] = biological target: Death-associated protein kinase 1 (Homo sapiens) (UniProt P53355); conditions: at 0.1 µM;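 further: reported figure is the mean inhibition of DAPK1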
# Chain of Death-associated protein kinase 1 (Homo sapiens) (P53355 whole entry, looked up): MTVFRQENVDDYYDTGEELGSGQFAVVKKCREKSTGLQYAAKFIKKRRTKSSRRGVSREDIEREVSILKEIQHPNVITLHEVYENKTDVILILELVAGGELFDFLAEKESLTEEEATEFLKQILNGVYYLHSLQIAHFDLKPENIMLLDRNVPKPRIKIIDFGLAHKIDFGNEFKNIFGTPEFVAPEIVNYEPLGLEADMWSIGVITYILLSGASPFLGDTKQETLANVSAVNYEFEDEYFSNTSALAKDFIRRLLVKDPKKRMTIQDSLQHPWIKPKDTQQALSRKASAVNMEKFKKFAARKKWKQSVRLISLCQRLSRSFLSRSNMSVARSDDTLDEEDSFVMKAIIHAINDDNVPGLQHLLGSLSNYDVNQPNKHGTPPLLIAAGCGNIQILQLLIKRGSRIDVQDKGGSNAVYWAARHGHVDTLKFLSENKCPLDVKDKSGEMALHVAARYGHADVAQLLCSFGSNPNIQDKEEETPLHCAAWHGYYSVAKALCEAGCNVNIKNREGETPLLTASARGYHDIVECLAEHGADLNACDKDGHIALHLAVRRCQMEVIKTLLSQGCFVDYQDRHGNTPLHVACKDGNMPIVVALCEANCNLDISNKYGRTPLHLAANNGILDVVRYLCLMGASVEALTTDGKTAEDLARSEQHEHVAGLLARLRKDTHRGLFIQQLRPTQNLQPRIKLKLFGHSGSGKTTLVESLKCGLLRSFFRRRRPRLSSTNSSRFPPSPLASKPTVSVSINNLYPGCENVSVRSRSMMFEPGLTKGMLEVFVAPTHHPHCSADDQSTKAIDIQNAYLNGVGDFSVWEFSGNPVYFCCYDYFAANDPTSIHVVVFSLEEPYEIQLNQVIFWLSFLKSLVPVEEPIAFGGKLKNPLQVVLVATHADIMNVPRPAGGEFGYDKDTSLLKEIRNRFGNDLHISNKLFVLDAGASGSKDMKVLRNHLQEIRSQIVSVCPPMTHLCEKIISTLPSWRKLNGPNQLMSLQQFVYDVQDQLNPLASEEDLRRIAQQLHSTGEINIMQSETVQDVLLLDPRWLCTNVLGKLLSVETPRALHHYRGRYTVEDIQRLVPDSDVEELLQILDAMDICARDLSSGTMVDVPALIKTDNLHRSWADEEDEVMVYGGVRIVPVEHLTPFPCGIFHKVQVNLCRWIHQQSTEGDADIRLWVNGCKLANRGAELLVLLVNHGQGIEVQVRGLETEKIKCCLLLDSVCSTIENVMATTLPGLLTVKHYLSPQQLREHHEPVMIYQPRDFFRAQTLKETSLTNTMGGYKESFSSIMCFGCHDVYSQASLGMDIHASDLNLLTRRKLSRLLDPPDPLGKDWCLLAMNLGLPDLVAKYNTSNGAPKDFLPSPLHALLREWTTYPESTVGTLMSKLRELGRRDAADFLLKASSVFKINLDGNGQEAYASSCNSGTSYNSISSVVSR
# Chain of Calcium/calmodulin-dependent protein kinase type II subunit alpha (Homo sapiens) (Q9UQM7 whole entry): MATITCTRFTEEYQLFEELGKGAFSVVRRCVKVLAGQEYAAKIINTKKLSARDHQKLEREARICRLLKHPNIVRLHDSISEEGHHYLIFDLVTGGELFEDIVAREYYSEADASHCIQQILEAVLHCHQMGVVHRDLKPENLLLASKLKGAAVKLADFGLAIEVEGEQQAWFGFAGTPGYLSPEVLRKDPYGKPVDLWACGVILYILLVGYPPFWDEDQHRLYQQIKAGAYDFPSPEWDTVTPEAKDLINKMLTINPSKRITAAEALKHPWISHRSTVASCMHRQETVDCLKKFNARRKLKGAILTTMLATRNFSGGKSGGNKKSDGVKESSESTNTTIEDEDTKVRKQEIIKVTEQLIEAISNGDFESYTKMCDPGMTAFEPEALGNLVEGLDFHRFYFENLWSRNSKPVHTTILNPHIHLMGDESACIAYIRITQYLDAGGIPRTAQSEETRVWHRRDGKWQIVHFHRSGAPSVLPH
# Chain of Calcium/calmodulin-dependent protein kinase type II subunit delta (Homo sapiens) (Q13557 whole entry): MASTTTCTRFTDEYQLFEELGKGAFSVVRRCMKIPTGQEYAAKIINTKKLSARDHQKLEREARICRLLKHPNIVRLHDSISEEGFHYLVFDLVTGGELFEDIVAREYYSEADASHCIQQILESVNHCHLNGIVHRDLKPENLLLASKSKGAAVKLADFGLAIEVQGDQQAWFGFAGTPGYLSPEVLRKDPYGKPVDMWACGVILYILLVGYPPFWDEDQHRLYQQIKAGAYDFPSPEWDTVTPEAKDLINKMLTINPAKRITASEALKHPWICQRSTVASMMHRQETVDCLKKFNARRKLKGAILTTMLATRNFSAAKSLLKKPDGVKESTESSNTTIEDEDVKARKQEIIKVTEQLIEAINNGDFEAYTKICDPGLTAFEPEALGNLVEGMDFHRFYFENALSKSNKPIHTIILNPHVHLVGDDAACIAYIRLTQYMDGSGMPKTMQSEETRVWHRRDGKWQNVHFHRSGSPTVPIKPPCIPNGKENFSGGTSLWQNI
# Chain of Serine/threonine-protein kinase Chk2 (Homo sapiens) (O96017 whole entry): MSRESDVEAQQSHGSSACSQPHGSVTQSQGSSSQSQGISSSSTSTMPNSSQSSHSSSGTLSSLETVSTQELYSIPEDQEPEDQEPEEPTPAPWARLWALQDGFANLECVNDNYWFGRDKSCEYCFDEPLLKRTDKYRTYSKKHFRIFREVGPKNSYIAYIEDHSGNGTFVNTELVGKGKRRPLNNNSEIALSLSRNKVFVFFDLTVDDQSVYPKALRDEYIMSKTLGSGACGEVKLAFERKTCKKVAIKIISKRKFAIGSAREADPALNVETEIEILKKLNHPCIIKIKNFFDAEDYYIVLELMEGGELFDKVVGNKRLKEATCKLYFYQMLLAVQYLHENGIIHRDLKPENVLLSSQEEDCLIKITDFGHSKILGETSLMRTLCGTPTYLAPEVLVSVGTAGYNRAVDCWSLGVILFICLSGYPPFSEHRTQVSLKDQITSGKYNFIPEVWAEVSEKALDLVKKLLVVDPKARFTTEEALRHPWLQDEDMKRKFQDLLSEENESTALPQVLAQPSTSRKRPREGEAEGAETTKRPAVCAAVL
SMILES,inhibition [1],inhibition [2],inhibition [3],inhibition [4],inhibition [5],inhibition [6],inhibition [7],inhibition [8],inhibition [9],inhibition [10]
Cc1ccc2c(c1)/C(=N/Nc1ccc(S(N)(=O)=O)cc1)C(=O)N2,2.25%,1.2%,3.28%,1.05%,2.05%,0.25%,3.5%,0.04%,0.67%,0.46%
CS(=O)(=O)CCNCc1nc(-c2ccc3ncnc(Nc4ccc(OCc5cccc(C(F)(F)F)c5)cc4)c3c2)cs1,2.45%,2.93%,3.53%,0.68%,1.44%,1.74%,5.07%,1.74%,5.27%,3.32%
CCn1c(-c2nonc2N)nc2c(C#CC(C)(C)O)nc(OCCNC)cc21,3.51%,3.94%,7.7%,-0.53%,2.52%,-0.01%,1.87%,3.74%,6.21%,1.77%
CCCN1CCCC(c2ccc(Nc3nc(Nc4cc(F)ccc4C(N)=O)c4cc[nH]c4n3)c(OC)c2)C1 (stereo not given),44.9%,26.9%,72.8%,7.83%,36.1%,-4.38%,8.07%,48.9%,79.1%,3.54%
Cc1cc(-c2ccccn2)cc(C)c1/C=C/c1cncc(-c2nn[nH]n2)c1,1.59%,2.75%,5%,-1.17%,-1.4%,4.62%,4.81%,2.62%,4.43%,6.16%
CN(C)CCCn1c(-c2nonc2N)nc2cnccc21,3.18%,3.33%,4.12%,-0.84%,15.5%,5.63%,4.94%,2.39%,3.79%,4.9%
NS(=O)(=O)c1ccc(Nc2cc(-c3cccc(O)c3)n[nH]2)cc1,5.49%,5.13%,6.02%,0.32%,-1.03%,5.99%,8.68%,3.04%,6.54%,7.24%
CCn1c(-c2nonc2N)nc2ccc(F)cc21,3.68%,3.98%,3.55%,-2.59%,-2.75%,3.58%,8.57%,3.29%,4.58%,8.42%
NS(=O)(=O)c1ccc(-c2cc3ccncc3cc2OCc2ccccc2)cc1,2.94%,2.4%,4.59%,-1.16%,2.15%,0.26%,0.12%,2.85%,4.7%,1.1%
N#Cc1cccc(Nc2nccc(-c3cnn4ncccc34)n2)c1,35.4%,17.8%,63.4%,-1.28%,-0.33%,3%,3.73%,3.25%,10.6%,3.73%
ON=C1CCc2cc(-c3nc(C4CCNCC4)[nH]c3-c3ccncc3)ccc21,3.5%,16.1%,2.8%,1.25%,1.79%,0.67%,1.05%,0.01%,0.8%,0.46%
OCc1ccc(-c2nc(-c3ccccn3)c(-c3ccc4c(c3)OCO4)[nH]2)cc1,5.43%,4.96%,4.65%,0.02%,-0.32%,3.36%,3.17%,3.25%,4.36%,4.31%
NS(=O)(=O)c1ccc(N/N=C2\C(=O)Nc3ccc(Cl)cc32)cc1,4.05%,2.98%,4.81%,-0.73%,-3.41%,-3.35%,-2.04%,-2.37%,0.53%,-4%
CCOc1nccc2c1nc(-c1nonc1N)n2CC,2.47%,1.48%,3.36%,-4.15%,-3.33%,4.09%,5.94%,2.06%,3.78%,3.66%
O=S(=O)(CCOCc1ccc(-c2ccc3ncnc(Nc4ccc(OCc5cccc(F)c5)c(Cl)c4)c3c2)o1)c1ccccc1,-0.9%,0.42%,1.29%,-1.19%,-1.67%,3.34%,2.55%,1.33%,3.09%,1.67%
Cc1ccc(NC(=O)CC2CC2)cc1-c1ccc(C(=O)NCC2CC2)cc1,2.95%,2.84%,3.34%,-0.3%,-0.84%,7.49%,10.9%,6.96%,7.62%,11.5%
[O-][S+]1CCN(Cc2ccc(-c3ccc4ncnc(Nc5ccc(OCc6ccccc6)c(Cl)c5)c4c3)o2)CC1,-1.1%,0.81%,1.03%,-1.57%,-1.23%,3.06%,-0.08%,1.32%,2.85%,1.85%

SMILES,inhibition [1],inhibition [2],inhibition [3],inhibition [4],inhibition [5],inhibition [6],inhibition [7],inhibition [8],inhibition [9],inhibition [10]
Oc1cccc(-c2nc(-c3ccccc3)[nH]c2-c2ccncc2)c1,3.17%,3.67%,3.45%,2.26%,0.29%,7.47%,6.28%,0.91%,1.68%,5.76%
CC(C)c1ccc(Nc2nccc(-c3cnn4ncccc34)n2)cc1,4.19%,2.72%,8.29%,1.15%,2.83%,-1.58%,-2.41%,1.57%,3.38%,-1.79%
COc1cccc(-n2ncc3c(N/N=C/c4ccc(C)cc4)ncnc32)c1,5.56%,4.56%,12.5%,1.46%,4.68%,-5.6%,-5.11%,-1.83%,2.47%,-3.26%
C[C@@H](Oc1cc(-n2cnc3ccc(OCC4CCN(C)CC4)cc32)sc1C(N)=O)c1ccccc1C(F)(F)F,14.2%,6.59%,49.9%,-0.36%,1.74%,-1.68%,0.33%,-2%,-1.44%,-1.34%
CS(=O)(=O)Nc1cccc(-c2ccc3c(NC(=O)C4CC4)n[nH]c3c2)c1,2.85%,3.31%,3%,1.21%,0.65%,1.78%,1.91%,0.51%,0.84%,1.43%
Cc1cc(O)cc(C)c1/C=C/c1cncc(C(=O)N(C)C)c1,3.57%,3.56%,4.04%,2.13%,0.97%,5.84%,2.96%,-0.15%,0.11%,3.93%
Nc1ccc(C#Cc2cncnc2Nc2ccc(OCc3cccc(F)c3)c(Cl)c2)cc1,-1.06%,0.73%,0.72%,1.79%,-0.16%,0.65%,0.62%,1.8%,0.63%,4.63%
O=C1Nc2ccccc2/C1=C/Nc1ccc2[nH]c(=O)[nH]c2c1,6.6%,4.2%,14.1%,-1.23%,-1.4%,0.84%,15.7%,5.95%,23.3%,1.92%
COc1cc(Nc2nccc(-c3cnn4ncccc34)n2)cc(OC)c1,15.2%,6.12%,36.4%,1.42%,-0.26%,-0.97%,7.68%,1.81%,14.1%,1.9%
CCS(=O)(=O)c1ccc(OC)c(Nc2ncc(-c3cccc(OC)c3)o2)c1,6.74%,1.91%,9.35%,-0.13%,1.2%,1.44%,3.19%,1.56%,2.17%,2.65%
O=C1Nc2ccc(-c3cccnc3)cc2C1=Cc1cc(Br)c(O)c(Br)c1,5.84%,3.26%,7.6%,0.54%,-0.48%,3.16%,0.96%,3.4%,8.93%,1.41%
Nc1nccc(-c2c(-c3ccc(F)cc3)nn3cc(C(F)(F)F)ccc23)n1,-1.99%,0.49%,-0.48%,-0.17%,-1%,-1.52%,-2.44%,0.02%,-0.27%,2.24%
c1ccc(Cc2nc3ccc(Nc4ncnc5ccccc45)cc3[nH]2)cc1,2%,1.68%,2.41%,-2.03%,-1.81%,2.86%,9.39%,1.71%,5.02%,3.43%
COc1ccc2ncnc(Nc3ccc(OCc4ccccc4)cc3)c2c1,2.13%,0.77%,1.93%,0.01%,0.04%,0.93%,3.17%,1.65%,14.2%,3.34%
COc1cccc(-n2nc(C)c3c(N/N=C(\C)c4ccncc4)ncnc32)c1,-0.32%,0.75%,1.55%,-0.54%,0.81%,0.24%,0.57%,0.02%,0.48%,0.32%
Cc1ccc2c(-c3ccnc(Nc4cccc(C(F)(F)F)c4)n3)c(-c3ccccc3)nn2n1,1.98%,2.93%,5.15%,1.16%,3.52%,-6.21%,-9.83%,-3.6%,-3.73%,-4.51%
NC(=O)c1sc(-n2cnc3ccccc32)cc1OCc1ccccc1Br,3.18%,3.32%,7.99%,0.49%,2.57%,9.58%,13.2%,7.49%,10.5%,12.3%
